KDM5B inh – inhibitors of human KDM5B histone demethylase | Q9UGL1 | KDM5B demethylase, FDH-coupled NADH fluorescence (FDH is formaldehyde dehydrogenase) | Potency, µM (top dose mostly 57.7 µM), most hits filed as inhibitors | 220,000 compounds, 2.6% hits; active = well fitted inhibition curve with a large enough effect; also: 0% is about no effect; nearly all actives have a fitted effect of over 70% in size
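qHTS format, multiple compound concentrations. Buffer 50 mM HEPES pH 7.5/0.01% Tween-20; 200 nM KDM5BΔAP final; 10 min compound preincubation; substrate-mix levels 12.5 µM peptide, 25 µM α-KG, 0.25 mM NAD⁺; 30 min RT; ΔRFU.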
Active calls of the source: *; i = inactive. The sample as a whole holds a higher share of hits than the screen did. Potency is read from the fitted curve at half-maximal effect.

SMILES	KDM5B inh
CC(C)c1ccc(CN2CCc3ncc(C(=O)NCCN4CCNC4=O)n3CC2)cc1	i
Cc1ccccc1C(=O)NC(NC(=O)c1ccccc1C)c1ccc(Br)cc1	i
CC(C)CC(NC(c1ccccc1)(c1ccccc1)c1ccccc1)C(=O)O (centres undefined)	i
CCC1Oc2ccc(NC(=O)c3ccccc3OC(C)=O)cc2CN(Cc2ccccc2F)C1=O (centres undefined)	25µM*
Cn1ncc(N2CCC(NC(=O)C3CCC3)CC2)cc1=O	i
O=C(Nc1cccc(C(F)(F)F)c1)c1nc2c(o1)CCN(Cc1cnc[nH]1)CC2	i
O/N=C(\c1ccc(Cl)cc1)c1ccco1	i
COc1ccc(-c2nc(SCc3ccccc3)n(C(C)=O)n2)cc1	i
C[C@]1(CO)[C@H]2Cc3sc(NC(=O)C4CCCCC4)nc3[C@@H](CC(=O)O)[C@]2(C)CC[C@H]1O	i
O=C1Nc2ccc(-c3cccc(C(F)(F)F)c3)cc2C(=O)N2CCN(C(=O)COc3ccccc3)C[C@H]12	i
COCCN1C(=O)c2ccccc2C(C(=O)Nc2ccc(NC(C)=O)cc2)C12CCCCC2 (centres undefined)	i
CCc1noc(C)c1C(=O)N1CC[C@@]2(O)CCN(S(C)(=O)=O)C[C@H]2C1	i
CCCCn1c(-n2nc(CC)cc2CC)nc2c1c(=O)n(CC(N)=O)c(=O)n2C	i
Cc1cccc(NC(=O)c2ncoc2-c2cccc(Cl)c2)c1C	i
Cc1noc(-c2ccc3c(c2)OCO3)c1C(=O)NCc1cc(F)cc(F)c1	28µM*
CC(=O)NC1(C)CCN(Cc2cnc(-c3cccc(N(C)C)c3)s2)CC1	i
O=C(CCCc1nc2ccccc2s1)N1CCCC1c1ccc(F)cc1 (centres undefined)	i
O=C(c1ccc(F)cc1)N1CCC2(CC1)CN(Cc1ccccc1)CC2CO (centres undefined)	i
CONC(=O)C(NC(=O)c1ccc(Cl)cc1Cl)C(C)C (centres undefined)	i
O=C(c1cc2cc([N+](=O)[O-])ccc2oc1=O)N1CCN(c2ccccc2)CC1	i
O=C(NCc1cccc(F)c1)c1cnc2c(c1)N(C(=O)Cc1cccc(C(F)(F)F)c1)CCC2	i
O=C(NCc1nnc2n1C(C(=O)O)CC2)c1cccc(Cl)c1 (centres undefined)	i
CSc1ncc(Cl)c(C(=O)Nc2ccc(C)c(C)c2)n1	i
COc1cc(F)cc(-c2cccc(COc3cnc4c(ccn4CC(=O)O)c3)c2)c1	35µM*
CCCCc1ncc(-c2c(-c3ccccc3)ncn2CC2(CO)CCC2)[nH]1	i
SMILES	KDM5B inh
Cc1ccc(CCNC(=O)c2cc(-c3ccncc3)nc3ccccc23)cc1	i
COc1cccc(C(=O)NCc2ccccc2)c1	i
Cc1cc(C)c(CNC(=O)c2nc(-c3cccc(CO)c3)cc3c2ccn3C(C)C)c(=O)[nH]1	i
O=C(NCc1nnc2ccc(-c3ccccc3)nn12)c1ccccc1F	28µM*
Cc1cc(N(CCO)CCO)n2nc(Cc3ccc(Cl)cc3)nc2n1	i
COc1ccccc1CNC(=O)Cn1ccc2c(Cl)cccc21	i
Cc1cnc(C(=O)NCC2Cn3cccc3C(=O)N2C)cn1 (centres undefined)	i
CCOc1ccccc1N1CCN(C(=O)CNC(=O)c2ccc(OC)c(OC)c2)CC1	i
Cc1cnc(C(=O)Nc2cccc(OC3CCCC3)c2)cn1	i
COCCNc1cc(-c2noc([C@@H]3CCCN3C3CCN(C(C)=O)CC3)n2)ccn1	40µM*
COc1cc(F)ccc1-c1cn(C)c(=O)n2cc(CN3CCNC(=O)C3)nc12	i
O=C(Nc1cccc(C(F)(F)F)c1)O[C@@H]1CO[C@H]2[C@@H]1OC[C@@H]2n1nnnc1SC1CCCC1	i
C[C@@H]1C(=O)O[C@H]2[C@H]1CC[C@@]1(C)Cc3sc(Nc4cccnc4)nc3[C@@H](C)[C@H]21	i
O=C(NCCCN1CCCC1=O)c1ccc(-c2ncc3cnc(-c4ccccc4)cn23)cc1	32µM*
CN1CCC(Cn2ccc3c(N4CCOCC4)nc(-c4cccc(N5CCOCC5)c4)cc32)CC1	i
COc1ccc(-c2noc(-c3ccc(N4CCCOCC4)nc3)n2)cc1	32µM*
N#Cc1cccc(N2CCC3(CC(=O)NC3=O)C2)n1 (centres undefined)	28µM*
CCc1[nH]c2c(CNC(=O)C(C)O)cc(C)cc2c1C (centres undefined)	32µM*
CCn1nc(C(=O)Nc2ccc(S(=O)(=O)N(C)C)cc2)c2ccccc2c1=O	i
Cc1ccc(NC(=O)N2CCc3c(c4ccccc4n3C)C2)cc1	22µM*
O=C(NCc1ccc(C(=O)N2CCCCC2)cc1)c1ccc(C(F)(F)F)cc1	i
Cc1ccc2nc(C)c(C)c(C(=O)NCc3nc(-c4ncccn4)no3)c2c1	28µM*
O=S(=O)(c1ccc(SCc2cc3c(cc2Br)OCCO3)nc1)N1CCOCC1	i
O=C(Cc1ccccc1Cl)NCc1nnc2ccc(-c3ccccc3)nn12	11µM*
Cc1ccc(C)c(C(=O)NCc2nnc3cc(-c4nc(C5CC5)no4)ccn23)c1	14µM*
SMILES	KDM5B inh
NS(=O)(=O)c1ccc(N/N=C/c2ccc(F)c(F)c2)c([N+](=O)[O-])c1	i
O=C(CC1CCCCC1)NC(Cc1ccccc1)C(=O)N1CCN(c2ccccn2)CC1 (centres undefined)	22µM*
CNC(=O)CSc1nc2c(c(C(F)(F)F)c1C#N)CCCC2	i
COc1cc(C(=O)N2CCC(N3CCCCC3)CC2)cc(OC)c1C	i
Cc1nc(C)c(C(=O)NCC2Cn3cccc3C(=O)N2C)s1 (centres undefined)	i
CCCc1nn(-c2ccccc2C)c(OC(C)=O)c1-c1ccc(NC(C)=O)cc1	i
O=C(NCc1ccc(Cl)nc1)c1cnn2c1CN(C(=O)c1cccnc1)CC2	i
O=C(NC1CCCN(c2nc3ncccc3o2)C1)c1ccc(Cl)nc1 (centres undefined)	i
COC[C@@H]1CN(C(=O)c2cn3ccccc3n2)C[C@H]1c1nc(C)no1	20µM*
O=C1Nc2ccc(/C=C/c3ccccc3)cc2C(=O)N2C[C@H](O)C[C@@H]12	28µM*
CC(C)N1C(=O)C2(CCCC2)C1C(=O)Nc1cccc(OC(F)(F)F)c1 (centres undefined)	i
CNC(=O)C(C#N)(Cc1cccc2ccccc12)Cc1cccc2ccccc12	i
Cc1noc(C)c1-c1cc2cc(C(C)C)oc2c(NCCN2CCOCC2)n1	i
Cc1ccc(-n2c(C3CCN(C(=O)c4ccc(F)c(F)c4)CC3)n[nH]c2=O)cc1	i
CCCCN1C(=O)c2ccccc2C(C(=O)Nc2ccccn2)C12CCCC2 (centres undefined)	i
Cc1ccc2c(C(=O)N3CCOCC3)cc(NC(=O)C(C)C)cc2n1	22µM*
CN(Cc1cccc(C#N)c1)C(=O)Cc1cccs1	i
COc1ccc2c(c1)OCC(CNC(=O)c1csc(C(C)=O)c1)C2 (centres undefined)	i
CSc1ccc(/C=C/c2nc(-c3ccc(F)cc3)cs2)cc1	i
COc1ccc(-c2[nH]nc3ncc(C(=O)N4CC(O)C4)nc23)c(C)c1	i
Cc1cc(-c2cccc(CCOc3cnc4c(ccn4CC(=O)O)c3)c2)ccn1	35µM*
CC(C)(C)c1ccc(C(=O)N2CCN(C(=O)c3nnn4c3COC(c3ccccc3)C4)CC2)cc1 (centres undefined)	i
CC1CCCC(NC(=S)NCc2ccc(F)cc2)C1C (centres undefined)	i
O=S(=O)(c1cccs1)N1CCCC(c2nc(-c3ccccc3)no2)C1 (centres undefined)	i
